Sampled rows, rich in hits. Any-hit rate of the full collection: about 19%.
DT40 TDP1 no CPT: qHTS for Inhibitors of human tyrosyl-DNA phosphodiesterase 1 (TDP1): qHTS in cells in absence of CPT | AID 686978, 2013 | Potency, µM (highest dose often 46.2 µM), for inactives: at the highest dose activity change, negative = growth inhibition, actives largely listed as inhibitors | hit rate 15% among 420,000 | DT40 Tdp1-/- hTDP1 cells, no CPT, ATP luminescence, 48 h; note: potency is the fitted concentration of half-maximal effect; nearly all actives have a fitted effect of over 55% in size
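Growth kinetics read by CellTiter-Glo luminescence after ≥48 hr at 37 °C. Cells: DT40 Tdp1-/- stably carrying human TDP1, 400 per well, compound exposure in the absence of CPT (DMSO vehicle).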
TDP1 inh: TDP1 (human) enzyme inhibition; hit rate 0.28% among 350,000; recombinant TDP1, AlphaScreen DNA substrate cleavage; Potency, µM (highest dose often 130 µM), for the others: at the top dose activity change, negative = inhibition, hits mostly inhibitors; note: potency is the fitted concentration of half-maximal effect; nearly all actives have a fitted effect of over 40% in size
Target sequence (Q9NUW8 whole entry, looked up): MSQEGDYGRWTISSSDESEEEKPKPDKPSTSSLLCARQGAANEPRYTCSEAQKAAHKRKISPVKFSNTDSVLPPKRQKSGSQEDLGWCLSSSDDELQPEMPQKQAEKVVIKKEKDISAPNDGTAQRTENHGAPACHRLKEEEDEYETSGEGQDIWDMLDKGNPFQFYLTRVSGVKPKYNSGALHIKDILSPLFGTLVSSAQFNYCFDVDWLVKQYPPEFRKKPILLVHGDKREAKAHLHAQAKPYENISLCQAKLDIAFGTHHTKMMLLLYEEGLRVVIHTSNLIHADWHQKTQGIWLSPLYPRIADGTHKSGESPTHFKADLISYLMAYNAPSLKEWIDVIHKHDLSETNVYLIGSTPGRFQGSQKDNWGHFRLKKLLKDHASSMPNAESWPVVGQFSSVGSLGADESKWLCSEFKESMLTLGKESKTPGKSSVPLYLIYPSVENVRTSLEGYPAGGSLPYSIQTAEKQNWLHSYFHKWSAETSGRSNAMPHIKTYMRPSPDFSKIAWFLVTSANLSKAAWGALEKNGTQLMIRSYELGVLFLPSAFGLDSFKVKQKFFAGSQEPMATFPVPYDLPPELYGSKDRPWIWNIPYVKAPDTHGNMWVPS
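Recombinant E. coli-expressed Tdp1 (1 nM) preincubated with compound 15 min at RT, then 5'-biotin/3'-phosphotyrosine-FITC DNA substrate (15 nM) added for 5 min. AlphaScreen beads (10 ug/ml) added, 10 min RT; tyrosine-FITC cleavage read as signal loss.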
IL1B secr inh: inhibitors of inflammasome signaling (IL-1 beta secretion) | hit rate 4.7% among 360,000 | activity change, % at 57.5 µM | THP-1 LPS/ATP IL-1B secretion, AlphaLISA, 16 h; active compounds read low; in the data active = activity change below about -50%; inconclusive = mostly about -30% to -49%
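THP-1 cells pretreated 1 hr with compounds (up to 57.5 uM final), then stimulated with LPS (250 ng/mL final) plus ATP (1.25 mM final); secreted IL-1B measured by AlphaLISA after 16 hr, decreased signal indicating inhibition.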
DT40 TDP1 CPT: growth inhibition of DT40 Tdp1-/-;hTDP1 cells with camptothecin (screen for TDP1 inhibitors). AID 686979. hit rate 12% among 420,000. Potency, µM (top dose mostly 46.2 µM), for inactives: at the highest dose activity change, negative = growth inhibition, most hits filed as inhibitors. chicken DT40 Tdp1-/-;hTDP1 cells + 20 nM CPT, ATP luminescence, 48 h; note: potency is the fitted concentration of half-maximal effect; nearly all actives have a fitted effect of over 55% in size
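Chicken DT40 Tdp1-/- cells complemented with human TDP1, 400 cells/well, exposed to compounds plus 20 nM camptothecin for at least 48 h at 37 C; viability read as ATP content by CellTiter-Glo luminescence.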
ELG1 repair inh: ELG1-dependent DNA repair inhibition; Potency, µM (highest dose often 46.1 µM), without a hit: at the top dose activity change, negative = inhibition, usual class: inhibitors; hit rate 2.3% among 330,000; HEK293T ELG1-luciferase reporter, luminescence, 16 h; DNA damage induced by 5-fluorouridine; note: potency is the fitted concentration of half-maximal effect; nearly all actives have a fitted effect of over 55% in size
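Luminescence from the luciferase reporter, measured 30 min after ONE-Glo reagent at room temperature, was the read-out. Beforehand, 2,000 cells per well were exposed for 16 hr at 37 °C to 5-fluorouridine together with compound or vehicle.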
Giardia kill: kills Giardia lamblia. activity change, % at 7.66 µM, hits read low. AID 540267. Giardia lamblia trophozoite viability. hit rate 0.15% among 340,000; in the data active = activity change below about -80%; inconclusive = between about -30% and that limit;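 note: parasites exposed to compound for two days anaerobically before the ATP read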
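Trophozoite viability was measured as ATP-dependent luminescence, read 15-30 min after reagent addition. Before that, parasites at 100 cells/well were exposed to compounds for 48 h, anaerobically, at 37 deg C.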
The depositor's hits bear a star; u = inconclusive; x = no result given; [ ] = remark or other dose. Unless noted, calls come from the whole dose curve; as a rule, active = well fitted curve in the direction sought with a large enough effect; inconclusive = small, poorly fitted or top-dose-only effect, or another doubt; inactive = no such curve, though single readings can be large; an effect the other way counts as inactive or inconclusive. % is set by controls: 0 for no effect and ±100 for the full control effect.

SMILES	DT40 TDP1 no CPT	TDP1 inh	IL1B secr inh	DT40 TDP1 CPT	ELG1 repair inh	Giardia kill
CCCNC(=O)C1(C)CCCN(C(=O)c2cc(C)nn2C(C)(C)C)C1 (stereo not given)	u	x	27.9	11.6µM*	x	x
C#CC1(O)CCCC2C3CCC4CC(OC(C)=O)CCC4(C)C3C(=O)CC21C (stereo not given)	20.6µM*	x	3.2	23.1µM*	x	7.3
CC1(C(=O)NS(=O)(=O)c2ccccc2)CCN1C(=O)CC1CC1 (stereo not given)	-1.8%	x	0.0	-3.1%	x	x
O=C(N/N=C/c1ccccc1Cl)c1ccc(F)cc1	-0.7%	2.0%	-12.7	7.3%	u	-5.2
Cc1ccc(C)c(NC(=O)Cn2c(=O)n(-c3ccccc3C)c(=O)c3c2c2cc(C)ccc2n3C)c1	-9.6%	2.8%	x	u	x	x
CC1(C(=O)Nc2ccc3nc[nH]c3c2)CCN1C(=O)Cc1ccc(-c2ccccc2)cc1 (stereo not given)	16.4µM*	x	23.8	u	x	x
Cc1ccc(Cn2c(CCNc3nc(-c4ccc(Cl)c([N+](=O)[O-])c4)cs3)nc3cc(Cl)c(Cl)cc32)cc1	u	x	27.4	u	x	-0.2
CSc1ncccc1C(=O)OCC(=O)C(C)(C)C	11.1%	-3.6%	14.8	7.3%	14.9%	21.0
Cc1ccc(C2CC(=O)Oc3cc(C)c(Cl)cc32)cc1 (stereo not given)	x	-2.0%	x	x	x	x
CCCCc1ccc(NC(=S)N2CCC(O)CC2)cc1	0.4%	6.2%	17.8	10.4%	0.0%	-15.9
COC(=O)C1=C(C)[C@@H](O)[C@@H](C)[C@](C)(c2cc(OC)c(C)c(OC)c2COc2ccccc2)O1	x	8.1%	x	x	x	x
O=C(Cc1cccs1)Nc1cccc(-c2nc3cc4ccccc4cc3[nH]2)c1	13µM*	0.0%	-97.1*	25.9µM*	u	-21.0
O=C(NCc1ccccc1)C1CCN(c2nc(-c3ccccc3)nc3c2CCC3)CC1	20.6µM*	5.2%	-5.3	18.4µM*	u	8.8
CCOC(=O)C1=CCN(S(=O)(=O)c2ccccc2Cl)C1c1ccc(C)cc1 (stereo not given)	18.4µM*	x	19.6	25.9µM*	x	x
O=C(Nc1ccc(-c2nc3ncccc3o2)cc1)c1ccc(Br)o1	u	x	-55.4*	u	20.0%	3.0
CCc1nc(SCC(=O)N2CCc3cc(OC)c(OC)cc3C2)c(C#N)cc1C	u	x	-1.2	u	x	-1.9
O=C(NCCN1CCN(C(=O)c2c(F)cccc2F)CC1)C(=O)Nc1ccc(Cl)cc1	u	2.6%	-7.2	u	7.3µM*	4.5
Cc1cc(C)cc(-n2ccnc2SCC(=O)Nc2nc3ccc(C)cc3s2)c1	-13.0%	8.8%	x	-25.9%	x	x
CCOC(=S)SCc1cn2ccc(C)cc2n1	u	8.3%	-56.9*	u	7.9%	-7.2
Cc1onc(-c2ccccc2Cl)c1C(=O)NCc1nc(-c2ccccc2)no1	9.2µM*	3.3%	-11.6	9.2µM*	u	14.4
C=CCSc1nc2sc3c(c2c(=O)n1-c1ccc(C)cc1)CCN(C)C3	u	x	0.0	u	-1.4%	-2.3
COc1ccc(C(=O)C2CCCN(C(=O)Cn3nc(C)nc3C)C2)cc1F (stereo not given)	-13.6%	x	19.3	-5.6%	x	x
CC(C)(CO)NCC(O)Cn1cc(C=O)c2ccccc21 (stereo not given)	5.3%	6.3%	14.9	-1.4%	-10.1%	-25.1
C/C(=N\NC(=O)C(=O)Nc1ccc(C)c(Cl)c1)c1ccncc1	2.31µM*	x	-3.6	1.64µM*	11.7%	3.4
CCn1c(=O)sc2cc(NS(=O)(=O)c3ccc(C)cc3)ccc21	u	2.5%	x	u	x	x
SMILES	DT40 TDP1 no CPT	TDP1 inh	IL1B secr inh	DT40 TDP1 CPT	ELG1 repair inh	Giardia kill
COCCNC(=O)CCn1c(=O)[nH]c2cc(OC)c(OC)cc2c1=O	-1.4%	0.0%	x	-13.5%	x	x
CCC(C)c1ccc(NC(=O)C2CC3CCC2C3)cc1 (stereo not given)	25.9µM*	x	-55.3*	u	x	-2.6
CCCCOc1ccc(/C=N/Nc2cc(N3CCOCC3)nc(C)n2)cc1	20.6µM*	x	14.3	18.4µM*	u	12.8
O=C(Cn1cncn1)N/N=C/c1cccnc1	7.2%	x	21.0	12.8%	5.4%	3.2
COc1ccc(OC)c(S(=O)(=O)NCCOC23CC4CC(CC(C4)C2)C3)c1	7.31µM*	5.1%	0.0	18.4µM*	-9.0%	-14.6
CCN1C(=O)[C@H]2[C@@H](c3ccc(-c4ccc(F)cc4)c(OC)c3)N3CCC[C@@]3(C(=O)OC)[C@H]2C1=O	8.2µM*	-4.8%	30.5	8.2µM*	-4.3%	-15.4
COc1ccc2c(=O)c3c(=O)n(CCc4ccccc4)c(C)nc3oc2c1	-20.5%	x	x	11.6%	x	-8.5
COc1ccccc1NS(=O)(=O)c1ccc(NC(=O)Cc2cccs2)cc1	u	5.5%	0.0	u	-6.8%	-16.2
CCn1c(SCC(=O)Nc2cccc(OC)c2)nc2ccccc2c1=O	u	4.1%	-1.7	u	23.1µM*	20.8
COc1ccc2[nH]c3c(C)c4ccncc4c(C)c3c2c1	0.92µM*	5.7%	-100.3*	0.259µM*	u	-25.7
Cc1nc2ccc(C(=O)N3CCc4c(cnc(C)c4CNC(=O)/C=C/c4cccs4)C3)cc2nc1C	-16.6%	x	x	16.5%[9.04 µM]	x	x
O=C(Nc1nnc(CCN2CCCCC2)s1)c1ccccc1Cl	13.7%	5.1%	-4.1	-19.7%	17.2%	-3.8
N=c1ccn(Cc2ccc(Cl)cc2Cl)cc1	5.17µM*	10.1%	u	3.66µM*	8.2µM*	-15.8
CCN1CCN(c2cc(C)c3cc(NC(=S)N4CC(C)CC(C)C4)ccc3n2)CC1 (stereo not given)	u	1.2%	-89.1*	u	-23.8%	-3.2
Cc1cccc(NC(=O)Cn2nc(N3CCN(c4ccccc4)CC3)ccc2=O)c1C	u	2.6%	x	u	x	x
COc1cc(C(=O)NC(C)CCc2ccccc2)cc(OC)c1OC (stereo not given)	-5.2%	x	2.6	-5.8%	-2.1%	-8.3
NC(=S)N/N=C/c1ccccc1OC(=O)/C=C/c1ccccc1	0.517µM*	6.2%	u	5.17µM*	2.7%	1.6
O=C(CSc1n[nH]c(=O)n1C1CC1)Nc1cc(Cl)ccc1Oc1ccccc1	14.6µM*	7.7%	-14.7	16.4µM*	u	2.8
Cc1nonc1C(=O)N/N=C/c1ccc(O)cc1O	3.66µM*	5.6%	141.6	3.26µM*	8.0%	5.0
COc1cc(C(=O)N2CCC2(C)C(=O)NC(C)C)cc(OC)c1OC (stereo not given)	3.2%	x	5.2	0.8%	x	x

Screening results from PubChem.
